Screening data as filed in PubChem.
V-ATPase pHluor: regulators of yeast V-ATPase proton pumping, primary screen, pHLuorin cytosolic pH fluorescence. S. cerevisiae. response, % at 10 µM. actives 0.37% (n = 350,000); in the data active = response mostly above about 7.3%, no sharp cut-off; inactive = mostly below about 5.4%; note: actives read high
NTR1 agonist: agonists of human NTR1, primary screen, imaging, U2OS cells, beta-arrestin-GFP, high content | AID 493036, 2011 | NTR1-U2OS beta-arrestin-GFP spot imaging, agonist mode | activation, % at 20 µM | actives 0.17% (n = 330,000) | Neurotensin receptor type 1 (Homo sapiens), P30989;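 active = activation at or above 40% of the spot to cytoplasm intensity ratio, with at least 20 cells analyzed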
Target sequence (P30989 whole entry, looked up): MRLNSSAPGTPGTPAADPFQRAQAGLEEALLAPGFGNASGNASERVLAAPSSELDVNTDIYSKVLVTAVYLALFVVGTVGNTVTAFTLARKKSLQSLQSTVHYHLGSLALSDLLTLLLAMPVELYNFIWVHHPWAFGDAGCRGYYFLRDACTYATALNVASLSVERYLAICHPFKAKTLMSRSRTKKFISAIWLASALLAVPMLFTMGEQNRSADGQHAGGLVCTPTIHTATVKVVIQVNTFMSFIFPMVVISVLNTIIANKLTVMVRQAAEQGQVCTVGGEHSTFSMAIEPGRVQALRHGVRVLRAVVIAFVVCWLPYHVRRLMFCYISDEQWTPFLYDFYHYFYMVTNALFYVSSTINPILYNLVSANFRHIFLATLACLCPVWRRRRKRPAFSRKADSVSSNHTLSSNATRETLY
CRFR2-BP ag: agonists of CRF-BP/CRF-R2 complex, primary screen, cell-based, HEK293, calcium dye fluorescence, uHTS. CRF-binding protein / CRF receptor 2 complex (human). calcium dye fluorescence (FLIPR); percent of saturating CRF peptide response. activation, % at 13.2 µM. actives 0.46% (n = 350,000);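 active = activation of at least 50%, plus an integration ratio under a set limit after plate pattern correction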
CRFBP-R2 block: antagonists of CRF-BP/CRF-R2 complex, primary screen, cell-based, HEK293, calcium dye fluorescence, uHTS; inhibition, % at 11.8 µM; CRF-induced calcium fluorescence; AID 588475, 2011; actives 0.59% (n = 350,000);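 active = inhibition of the ligand-induced calcium signal above about 50% at the single tested concentration, limit read from the data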
A number is an active result; - = inactive; . = no result given. Sampled rows, rich in hits. Any-hit rate of the full collection: about 1.5%.

SMILES | V-ATPase pHluor | NTR1 agonist | CRFR2-BP ag | CRFBP-R2 block
COc1ccccc1-c1cn[nH]c1-c1ccc(OCc2ccc([N+](=O)[O-])cc2)cc1O | - | - | - | -
COc1cc(CCC(=O)NC2(C)CCS(=O)(=O)C2)cc(OC)c1OC (stereo unspecified) | - | - | - | 53.1
O=C1NC(=S)S/C1=C/c1ccc(Oc2cnccn2)cc1 | - | - | - | -
Cc1cc(OC(F)F)ccc1NC(=O)Nc1ccc2c(c1)OCO2 | - | - | - | -
CCCCN(C(=O)c1ccc2c(c1)S(=O)(=O)N=C1CCCCCN12)c1c(N)n(CCCC)c(=O)[nH]c1=O | - | - | - | 96
CC1CN(S(=O)(=O)c2ccc(C(=O)N3CCc4ccccc43)cc2)CC(C)O1 (stereo unspecified) | - | - | - | 110
CCOc1ccc(NC(=O)CCNS(=O)(=O)c2cccc3nonc23)cc1 | - | - | - | 55
CC(=O)c1cccc(NC(=O)N2C3CCC2CC(NC(=O)C2CC2)C3)c1 (stereo unspecified) | - | - | - | -
CCOC(=O)NC(O)C(=O)c1cccs1 (stereo unspecified) | - | - | - | 65
CN(Cc1nccn1C)C(=O)C1CCC(=O)N(CCc2ccc(Cl)cc2)C1 (stereo unspecified) | - | - | - | -
Cc1cccc(N/C(N)=N/c2nc(C)cc(C)n2)c1 | - | - | 81 | -
COc1ccc2c(c1)c(C(=O)O)c(C)n2-c1ccc(Cl)cc1 | - | - | - | 106
COc1ccc(C2=Nc3ccc(C)cc3C(c3ccccc3)N2CC(=O)NN)cc1 (stereo unspecified) | - | - | - | -
Cc1cc(Br)ccc1NC(=O)CNC(=O)Cn1ncc(Cl)c(Cl)c1=O | - | - | - | 87
Cc1ccnc(N/C=C(\C#N)c2nc(-c3cccc(Br)c3)cs2)c1 | - | - | 237 | -
O=C(O)c1ccccc1NC(=O)c1ccccc1Nc1ccccc1 | - | - | - | 52
Nc1nnc(SCc2cc3c(cc2Cl)OCO3)s1 | - | - | - | 59
Cc1ccc(NC(=O)COc2ncnc3cc([N+](=O)[O-])ccc23)cc1S(=O)(=O)N1CCOCC1 | - | - | - | -
Cc1ccccc1NC(=O)Cc1nc(COC(=O)c2ccc([N+](=O)[O-])cc2)cs1 | - | - | - | -
COc1ccc(C(=O)COC(=O)CCNS(=O)(=O)c2ccc(NC(C)=O)cc2)c(OC)c1 | - | - | - | 51
COC(=O)CN1C(c2ccc(Cl)cc2)=Nc2ccc(Cl)cc2C1c1ccccc1 (stereo unspecified) | - | - | - | 64.9
CCc1ccc(NC(=O)CSc2nc(N)c(NC(=O)c3ccc(F)c(F)c3)c(=O)[nH]2)cc1 | - | - | - | 52
O=C(c1cc([N+](=O)[O-])[nH]n1)N1CCSCC1 | - | - | - | -
O=C1CCN(Cc2ccccc2)C=C1c1ccc(Br)cc1 | - | - | - | -
Cc1ccccc1NC(=O)Cc1nc(COC(=O)c2cc([N+](=O)[O-])ccc2NCCO)cs1 | - | - | - | 61
SMILES | V-ATPase pHluor | NTR1 agonist | CRFR2-BP ag | CRFBP-R2 block
O=C(NC(=S)Nc1ccc(S(=O)(=O)NC2CCCCC2)cc1)c1cccs1 | - | - | - | -
CCn1c(COc2ccccc2OC)nc2ccccc21 | - | - | - | -
O=C1NC(=S)S/C1=C\c1cc(Cl)ccc1Cl | - | . | - | 70
O=C([C@@H]1CC=C[C@@H]2CCN(C3CC3)C(=O)[C@@H]21)N1CCN(c2ccccc2)CC1 | - | - | - | -
Cc1cc(C)n(-c2nc(Nc3ccccc3)nc(-n3nc(C)cc3C)n2)n1 | - | - | - | -
Oc1[nH]c2ccccc2c1N=Nc1ccccc1F | - | - | 145 | -
O=C(CSCc1ccccc1)Nc1cc([N+](=O)[O-])ccc1F | - | - | - | 84.6
COc1cc2c(cc1[N+](=O)[O-])-c1ccccc1C2 | - | . | 87 | -
CCOC(=O)C1CCN(C(=O)C(CC)c2ccccc2)CC1 (stereo unspecified) | - | - | - | -
CCOc1ccc(C2NC(=O)NC(C)=C2[N+](=O)[O-])cc1OC (stereo unspecified) | - | - | - | -
Nc1ccc(C(=O)Nc2ccccc2C(=O)O)cc1 | - | - | - | -
CCCc1cc(-c2[nH]ncc2-c2ccc3c(c2)OCCCO3)c(O)cc1O | - | 44 | - | -
CNc1ccc2c3c(cccc13)C(=O)N(C)C2=O | - | - | 170.2 | -
CCn1c(COc2ccccc2C)nc2ccccc21 | - | - | 73 | -
CC(=O)Nc1ccc(Sc2ncccc2C(=O)Nc2ccc(OC(F)(F)F)cc2)cn1 | - | - | 130 | -
CN1CCN(S(=O)C23CC4CC(CC(C4)C2)C3)CC1 (stereo unspecified) | - | - | - | -
O=C1CCc2nc3ccccc3c(=O)n2N1 | - | - | - | 80.2
CC(=O)c1ccc(NC(=O)CN2CCN(S(=O)(=O)c3ccc4ccccc4c3)CC2)cc1 | - | - | - | -
O=C(NC1CCOc2ccccc21)c1ccc(Cl)nc1 (stereo unspecified) | - | - | - | -
COc1ccc(C(C)=O)cc1CSc1nnc2c(Cl)cc(Cl)cn12 | - | - | - | 54.8
CCCN(CCO)C1CCN(CCc2ccccc2)CC1 | - | - | - | -
O=C(OCC(=O)N1CCOCC1)c1cc(F)c(F)cc1Cl | - | - | - | -
COc1ccc(NC(=O)Nc2ccc3c(c2)OCO3)c(C)c1 | - | - | - | 53
O=C(Nc1nc2ccc(S(=O)(=O)N3CCCCC3)cc2s1)c1ccncc1 | - | - | - | -
COc1ccccc1NC(=O)CSc1nnc(CNC(=O)c2ccco2)o1 | - | - | - | 66.1
SMILES | V-ATPase pHluor | NTR1 agonist | CRFR2-BP ag | CRFBP-R2 block
Cc1cccc(C(=O)NCCC(=O)Nc2ccc(F)c([N+](=O)[O-])c2)c1 | - | - | - | -
COc1ccc(NC(=O)C2CCCN(S(C)(=O)=O)C2)cc1 (stereo unspecified) | - | - | - | -
Cc1ccc(NC(=O)CSC2=C(C#N)C(c3ccco3)C3=C(CC(C)(C)CC3=O)N2)cc1 (stereo unspecified) | - | - | - | -
O=S(=O)(Nc1ccc(-c2csc(-c3ccccc3)n2)cc1)c1ccc(F)cc1 | - | - | - | -
CCOc1ccc(NS(=O)(=O)c2ccc(C(=O)NCC3(N(C)C)CCCCC3)cc2)cc1 | - | - | 51 | -
CCCNC(=O)C1CC(=O)N(c2ccc(OCC)cc2)C1 (stereo unspecified) | - | - | - | 56
COc1ccc(OC)c(NC(=O)NNC(=O)COc2ccc(F)cc2F)c1 | - | - | - | -
CCCN(C(=O)CSCC(=O)Nc1cccc(C)c1)c1c(N)n(Cc2ccccc2)c(=O)[nH]c1=O | - | - | - | -
COc1ccc(CC(=O)Nc2cc(S(=O)(=O)N3CCCCC3)ccc2OC(C)C)cc1OC | . | . | - | -
C[C@H](CO)N1C[C@H](C)[C@@H](CN(C)S(=O)(=O)c2cn(C)cn2)Oc2cc(Br)ccc2S1(=O)=O | - | . | - | -
O=C(COC(=O)c1ccc(S(=O)(=O)N2CCOCC2)cc1)NCc1ccco1 | - | . | - | -
COc1ccc(OC2C(=O)N(Cc3ccc(F)cc3)C2c2cc(OC)c(OC)c(OC)c2)cc1 (stereo unspecified) | - | - | - | 123
CC(C)(C)NC(=O)COC(=O)CNC(=O)c1cc(Cl)cc([N+](=O)[O-])c1 | - | - | - | -
N#C/C(=C\c1ccc(N2CCOCC2)o1)c1nc2ccccc2[nH]1 | - | - | 95 | -
